The full data set covers some 7,900 targets. This sample favours those with a hit. About 0.6% of all pairs of compound and target were hits.
Tests used:
Experiment in all cases: log2 fold change, soluble protein after heating vs DMSO (PISA); higher = thermal stabilisation; K562 cells, 10 uM, 30 min; active = over 0.2 and 3.5 SD of the protein, either way, in both replicates (recomputed)
[1] = compound: CC[C@@H]1C(=O)N(C)c2cnc(Nc3ccc(C(=O)NC4CCN(C)CC4)cc3OC)nc2N1C1CCCC1
Procedure, shortened: (§1)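 Quantification of soluble protein used TMTpro 16plex LC-MS/MS, with channel sums equalised. Samples were the supernatant after 21,000xg for 90 min of pooled aliquots from K562 cells (2×10^6 cells/mL) treated with 10 μM compound for 30 min, heated for 3 min over 48°C-58°C, and extracted in PBS with 0.5% NP-40 at 4°C. Values, from duplicates, describe thermal stability against control samples on a log2 fold-change scale.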

[2] = compound: CC[C@@H]1C(=O)N(C)c2cnc(Nc3ccc(C(=O)N[C@H]4CC[C@H](N5CCN(CC6CC6)CC5)CC4)cc3OC)nc2N1C(C)C [volasertib]
Procedure, shortened: as §1

[3] = compound: CC[C@H](C)N1C=C(C2=C(C=C(C=C21)C3=CN=C(C=C3)N4CCNCC4)C(=O)NCC5=C(C=C(NC5=O)C)C)C
Procedure, shortened: as §1

[4] = compound: CC[C@H](C)[C@@H](C(=O)N[C@@H]([C@@H](C)O)C(=O)N[C@@H](CC(C)C)C(=O)[C@]1(CO1)C)NC(=O)[C@H]([C@@H](C)CC)N(C)C(=O)C [epoxomicin]
Procedure, shortened: as §1

[5] = compound: CCn1c(C(=O)N(C2CC2)C2CC2)cc2c3c(ncn3C)c(Nc3cc(C)n(C)n3)nc21
Procedure, shortened: as §1

[6] = compound: CCn1cc(-c2ccnc3[nH]c(-c4cccc(CN(C)C)c4)cc23)c(-c2ccc(NC(=O)N(C)C)cc2)n1
Procedure, shortened: as §1

[7] = compound: CN(C)CC(=O)Nc1ccc2[nH]c(=O)c3ccccc3c2c1
Procedure, shortened: as §1

[8] = compound: CN(CCOC1=CC=C(C=C1)C[C@H]2C(=O)NC(=O)S2)C3=CC=CC=N3 (racemic) [rosiglitazone]
Procedure, shortened: as §1

[9] = compound: CN1C2=C(C3=C1C(=O)N(N=C3)CC4=CC(=CC=C4)N)SC(=C2)S(=O)C
Procedure, shortened: as §1

[10] = compound: CN1CCC(CNc2ccc3ncc(-c4cccc(OC(F)(F)F)c4)n3n2)CC1
Procedure, shortened: as §1

[11] = compound: CN1CCN(CCOc2cc(OC3CCOCC3)c3c(Nc4c(Cl)ccc5c4OCO5)ncnc3c2)CC1 [saracatinib]
Procedure, shortened: as §1

[12] = compound: CN1CCN(c2nc(C3=C(c4c[nH]c5ccccc45)C(=O)NC3=O)c3ccccc3n2)CC1 [sotrastaurin]
Procedure, shortened: as §1

[13] = compound: CN1CC[C@H](c2c(O)cc(O)c3c(=O)cc(-c4ccccc4Cl)oc23)[C@H](O)C1 [alvocidib]
Procedure, shortened: as §1

[14] = compound: CN1CCc2c(c3ccccc3n2Cc2ccc(C(=O)NO)cc2)C1 [Tubastatin A]
Procedure, shortened: as §1

[15] = compound: CNC(=O)C1=CC=CC=C1NC2=NC(=NC=C2Cl)NC3=C(C=C(C=C3)N4CCOCC4)OC
Procedure, shortened: as §1

[16] = compound: CNC(=O)c1ccc(Nc2ncc(C(F)(F)F)c(NCc3nccnc3N(C)S(C)(=O)=O)n2)cc1 [defactinib]
Procedure, shortened: as §1

[17] = compound: CNCc1ccc(-c2[nH]c3cc(F)cc4c3c2CCNC4=O)cc1 [rucaparib]
Procedure, shortened: as §1

[18] = compound: CNc1nc(-c2ccc3c(N)n[nH]c3c2)cc(N2C[C@@H](C(=O)NC3CCCCC3)CC[C@H]2C)n1
Procedure, shortened: as §1

[19] = compound: COC(=O)N[C@@H](C)CNc1nccc(-c2cn(C(C)C)nc2-c2cc(Cl)cc(NS(C)(=O)=O)c2F)n1 [encorafenib]
Procedure, shortened: as §1

[20] = compound: COC(=O)[C@H](CCSC)NC(=O)C1=C(C=C(C=C1)NC[C@H](CS)N)C2=CC=CC=C2
Procedure, shortened: as §1

Measured: log2 fold change

NAA38 isoform 2 (UniProt Q9BRA0)
Sequence of UniProt Q9BRA0 (Q9BRA0 whole entry, looked up): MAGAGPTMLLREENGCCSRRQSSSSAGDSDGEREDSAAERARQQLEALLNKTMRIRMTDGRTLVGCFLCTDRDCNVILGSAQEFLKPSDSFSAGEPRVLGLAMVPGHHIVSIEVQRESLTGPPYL
active: [5] 0.265
inactive: [1] -0.045 | [2] -0.017 | [3] -0.025 | [4] 0.029 | [6] -0.127 | [7] -0.026 | [8] 0.017 | [9] -0.095 | [10] 0.064 | [11] -0.02 | [12] 0.009 | [13] -0.108 | [14] 0.081 | [15] -0.044 | [16] -0.101 | [17] 0.023 | [18] 0.044 | [19] 0.022 | [20] -0.058

NEDD4 isoform 4 (UniProt P46934)
Sequence of UniProt P46934 (P46934 whole entry, looked up): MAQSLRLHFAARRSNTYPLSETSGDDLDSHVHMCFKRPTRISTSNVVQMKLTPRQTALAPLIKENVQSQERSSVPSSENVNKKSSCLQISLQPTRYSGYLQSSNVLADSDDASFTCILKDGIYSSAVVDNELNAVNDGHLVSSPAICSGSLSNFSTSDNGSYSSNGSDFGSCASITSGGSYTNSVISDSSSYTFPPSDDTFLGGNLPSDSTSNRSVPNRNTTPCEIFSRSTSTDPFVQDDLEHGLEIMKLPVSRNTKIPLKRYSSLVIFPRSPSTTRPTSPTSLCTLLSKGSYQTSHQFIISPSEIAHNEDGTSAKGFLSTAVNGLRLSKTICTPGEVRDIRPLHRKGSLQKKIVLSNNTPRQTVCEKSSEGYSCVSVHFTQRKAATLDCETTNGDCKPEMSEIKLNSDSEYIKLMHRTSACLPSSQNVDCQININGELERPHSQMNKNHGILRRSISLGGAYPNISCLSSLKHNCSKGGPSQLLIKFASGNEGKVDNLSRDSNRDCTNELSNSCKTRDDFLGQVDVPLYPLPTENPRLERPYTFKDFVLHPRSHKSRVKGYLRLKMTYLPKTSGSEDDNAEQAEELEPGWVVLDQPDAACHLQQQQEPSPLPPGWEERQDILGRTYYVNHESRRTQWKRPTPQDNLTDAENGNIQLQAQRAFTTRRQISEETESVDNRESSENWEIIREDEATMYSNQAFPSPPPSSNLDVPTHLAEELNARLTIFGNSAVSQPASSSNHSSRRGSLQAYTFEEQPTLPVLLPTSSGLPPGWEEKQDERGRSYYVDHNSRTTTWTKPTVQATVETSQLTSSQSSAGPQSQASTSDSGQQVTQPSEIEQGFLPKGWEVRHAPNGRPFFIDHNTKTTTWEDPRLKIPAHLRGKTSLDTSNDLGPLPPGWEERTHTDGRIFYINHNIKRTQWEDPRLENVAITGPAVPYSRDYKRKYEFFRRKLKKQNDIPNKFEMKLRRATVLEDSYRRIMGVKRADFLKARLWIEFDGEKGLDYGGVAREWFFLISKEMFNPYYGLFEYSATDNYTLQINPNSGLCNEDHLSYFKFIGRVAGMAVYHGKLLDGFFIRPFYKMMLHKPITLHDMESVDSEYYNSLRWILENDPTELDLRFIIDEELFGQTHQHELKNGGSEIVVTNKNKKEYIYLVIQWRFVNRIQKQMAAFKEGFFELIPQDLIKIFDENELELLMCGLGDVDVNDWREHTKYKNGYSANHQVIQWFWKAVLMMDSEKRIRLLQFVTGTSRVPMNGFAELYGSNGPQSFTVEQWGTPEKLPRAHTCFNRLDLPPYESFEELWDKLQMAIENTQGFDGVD
active: [2] -0.521
inactive: [1] -0.102 | [3] 0.008 | [4] 0.008 | [5] 0 | [6] -0.031 | [7] 0.015 | [8] 0.065 | [9] -0.01 | [10] 0.049 | [11] 0.116 | [12] -0.026 | [13] -0.09 | [14] 0.037 | [15] 0.041 | [16] -0.108 | [17] -0.099 | [18] -0.026 | [19] 0.049 | [20] -0.009

OPA1 isoform 2 (UniProt O60313)
Sequence of UniProt O60313 (O60313 whole entry, looked up): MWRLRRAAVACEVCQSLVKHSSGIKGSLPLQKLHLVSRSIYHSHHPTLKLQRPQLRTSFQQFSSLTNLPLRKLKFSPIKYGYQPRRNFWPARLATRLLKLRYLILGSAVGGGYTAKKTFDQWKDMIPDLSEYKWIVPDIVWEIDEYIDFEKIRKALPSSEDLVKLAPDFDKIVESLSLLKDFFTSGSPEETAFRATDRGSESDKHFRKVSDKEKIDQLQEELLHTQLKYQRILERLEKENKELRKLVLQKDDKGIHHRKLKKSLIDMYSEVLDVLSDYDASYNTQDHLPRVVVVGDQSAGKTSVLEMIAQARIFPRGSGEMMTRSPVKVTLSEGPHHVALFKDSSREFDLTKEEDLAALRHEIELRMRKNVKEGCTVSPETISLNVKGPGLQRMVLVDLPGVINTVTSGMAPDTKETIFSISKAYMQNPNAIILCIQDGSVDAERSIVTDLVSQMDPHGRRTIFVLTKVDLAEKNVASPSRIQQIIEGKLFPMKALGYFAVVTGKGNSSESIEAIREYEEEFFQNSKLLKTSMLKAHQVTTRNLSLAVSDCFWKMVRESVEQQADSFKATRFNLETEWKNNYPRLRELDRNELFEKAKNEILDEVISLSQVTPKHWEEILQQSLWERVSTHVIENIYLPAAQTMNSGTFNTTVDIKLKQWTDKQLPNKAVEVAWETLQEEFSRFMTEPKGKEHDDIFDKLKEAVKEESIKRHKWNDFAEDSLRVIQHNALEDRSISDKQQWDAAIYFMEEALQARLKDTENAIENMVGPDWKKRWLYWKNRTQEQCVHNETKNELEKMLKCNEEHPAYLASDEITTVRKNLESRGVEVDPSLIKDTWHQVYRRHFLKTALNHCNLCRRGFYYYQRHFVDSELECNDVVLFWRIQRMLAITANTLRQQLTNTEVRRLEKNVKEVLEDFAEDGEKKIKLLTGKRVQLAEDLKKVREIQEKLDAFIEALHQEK
inactive: [1] -0.187 | [2] -0.264 | [3] 0.039 | [4] 0.027 | [5] -0.047 | [6] -0.081 | [7] 0.023 | [8] 0.07 | [9] -0.013 | [11] -0.072 | [12] -0.005 | [13] -0.047 | [14] 0.054 | [15] -0.047 | [16] -0.024 | [17] -0.001 | [18] 0.064 | [19] 0.056 | [20] -0.047
active: [10] -0.347

NDUFA7 (UniProt O95182)
Sequence of UniProt O95182 (O95182 whole entry, looked up): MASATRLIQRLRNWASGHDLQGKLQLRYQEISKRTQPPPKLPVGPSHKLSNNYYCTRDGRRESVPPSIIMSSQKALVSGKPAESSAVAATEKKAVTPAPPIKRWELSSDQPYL
active: [10] -0.324
inactive: [1] -0.19 | [2] -0.109 | [3] -0.023 | [4] 0.052 | [5] 0 | [6] 0.011 | [7] 0.01 | [8] -0.02 | [9] 0.027 | [11] -0.037 | [12] 0.047 | [13] -0.01 | [14] -0.148 | [15] -0.042 | [16] 0 | [17] 0.046 | [18] -0.031 | [19] -0.042 | [20] -0.008

NDUFA6 (UniProt P56556)
Sequence of UniProt P56556 (P56556 whole entry, looked up): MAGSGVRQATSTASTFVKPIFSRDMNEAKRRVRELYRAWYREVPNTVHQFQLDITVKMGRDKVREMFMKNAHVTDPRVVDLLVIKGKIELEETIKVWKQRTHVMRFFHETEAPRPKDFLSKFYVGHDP
inactive: [1] -0.069 | [2] -0.252 | [3] 0.098 | [4] 0.115 | [5] -0.086 | [6] -0.089 | [7] 0.081 | [8] 0.116 | [9] -0.022 | [10] -0.072 | [11] -0.037 | [12] 0.003 | [13] -0.122 | [14] 0.021 | [15] -0.039 | [16] -0.068 | [17] 0.006 | [18] 0.044 | [19] 0.034 | [20] -0.039

NOB1 (UniProt Q9ULX3)
inactive: [1] -0.053 | [2] -0.026 | [3] 0.093 | [4] -0.02 | [5] -0.033 | [6] 0.026 | [7] -0.011 | [8] 0.026 | [9] 0.04 | [10] -0.049 | [11] -0.022 | [12] -0.092 | [13] 0 | [14] 0.045 | [15] -0.047 | [16] -0.009 | [17] 0.141 | [18] 0.103 | [19] 0.007 | [20] 0

NMNAT1 (UniProt Q9HAN9)
Sequence of UniProt Q9HAN9 (Q9HAN9 whole entry, looked up): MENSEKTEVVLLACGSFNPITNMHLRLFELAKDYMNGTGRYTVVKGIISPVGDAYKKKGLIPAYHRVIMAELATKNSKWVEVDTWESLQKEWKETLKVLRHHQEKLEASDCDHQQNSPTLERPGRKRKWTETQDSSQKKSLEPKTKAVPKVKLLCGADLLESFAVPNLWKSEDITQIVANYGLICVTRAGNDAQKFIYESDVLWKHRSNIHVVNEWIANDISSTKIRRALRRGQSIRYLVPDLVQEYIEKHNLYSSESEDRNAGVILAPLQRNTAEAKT
inactive: [1] 0.302 | [2] 0.161 | [3] -0.007 | [4] -0.168 | [5] -0.06 | [6] 0.098 | [7] -0.092 | [8] -0.126 | [9] 0.228 | [10] 0.053 | [11] -0.044 | [12] -0.033 | [13] 0.158 | [14] 0.07 | [15] -0.121 | [16] 0.237 | [17] 0.354 | [18] 0.02 | [19] 0.147 | [20] 0.091

NFATC2 (UniProt Q13469)
active: [18] -0.382
inactive: [1] -0.098 | [2] -0.281 | [3] 0.19 | [4] -0.001 | [5] 0.045 | [6] -0.197 | [7] 0.065 | [8] 0.191 | [9] 0.039 | [10] -0.102 | [11] -0.128 | [12] -0.166 | [13] -0.199 | [14] 0.118 | [15] 0.007 | [16] -0.14 | [17] -0.047 | [19] 0.101 | [20] 0.071

MRPS27 isoform 2 (UniProt Q92552)
inactive: [1] -0.02 | [2] -0.041 | [3] 0.132 | [4] 0.052 | [5] -0.033 | [6] -0.046 | [7] 0.019 | [8] 0.05 | [9] 0.047 | [10] -0.001 | [11] -0.107 | [12] -0.089 | [13] -0.078 | [14] 0.06 | [15] 0.071 | [16] -0.012 | [17] 0.069 | [18] 0.108 | [19] 0.109 | [20] -0.045

MRPS33 (UniProt Q9Y291)
inactive: [1] 0.016 | [2] 0.025 | [3] 0.057 | [4] -0.012 | [5] 0 | [6] -0.011 | [7] -0.01 | [8] -0.007 | [9] -0.001 | [10] 0.017 | [11] -0.033 | [12] -0.077 | [13] -0.038 | [14] 0.02 | [15] -0.018 | [16] 0.087 | [17] 0.119 | [18] 0.04 | [19] 0.024 | [20] 0.02

MND1 (UniProt Q9BWT6)
Sequence of UniProt Q9BWT6 (Q9BWT6 whole entry, looked up): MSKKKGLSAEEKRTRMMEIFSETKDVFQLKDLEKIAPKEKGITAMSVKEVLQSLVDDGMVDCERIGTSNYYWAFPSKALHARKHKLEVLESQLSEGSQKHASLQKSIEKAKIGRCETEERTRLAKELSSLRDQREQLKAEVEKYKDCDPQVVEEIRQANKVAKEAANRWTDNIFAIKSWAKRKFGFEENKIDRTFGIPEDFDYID
inactive: [1] -0.081 | [2] -0.175 | [3] -0.036 | [4] 0.049 | [5] 0.045 | [6] -0.076 | [7] -0.015 | [8] -0.008 | [9] 0.04 | [11] 0.006 | [12] 0.036 | [13] 0.011 | [14] -0.006 | [15] -0.029 | [16] -0.021 | [17] 0.05 | [18] -0.059 | [19] -0.15 | [20] 0.023
active: [10] -0.468

NCAPG (UniProt Q9BPX3)
inactive: [1] -0.105 | [3] 0.059 | [4] 0.023 | [5] -0.002 | [6] 0.003 | [7] 0.04 | [8] 0.066 | [9] 0.004 | [10] 0.092 | [11] -0.077 | [12] -0.122 | [13] -0.053 | [14] 0.026 | [15] 0.106 | [16] -0.067 | [17] 0.078 | [18] -0.004 | [19] 0.093 | [20] -0.039
active: [2] -0.506

NMRAL1 (UniProt Q9HBL8)
Sequence of UniProt Q9HBL8 (Q9HBL8 whole entry, looked up): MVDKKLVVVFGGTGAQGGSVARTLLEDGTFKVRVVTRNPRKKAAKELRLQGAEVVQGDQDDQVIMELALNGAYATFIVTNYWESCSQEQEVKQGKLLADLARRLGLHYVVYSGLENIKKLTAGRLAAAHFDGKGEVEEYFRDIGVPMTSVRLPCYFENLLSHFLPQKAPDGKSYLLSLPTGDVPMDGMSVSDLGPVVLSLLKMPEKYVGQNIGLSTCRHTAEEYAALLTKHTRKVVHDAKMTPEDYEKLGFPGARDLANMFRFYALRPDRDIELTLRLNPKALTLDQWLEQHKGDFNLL
inactive: [1] 0.27 | [2] 0.294 | [3] 0.105 | [4] 0.035 | [5] 0.01 | [6] 0.055 | [7] 0.122 | [8] 0.011 | [9] 0.059 | [10] 0.526 | [11] 0.115 | [12] 0.028 | [13] 0.001 | [14] 0.14 | [15] 0.061 | [16] 0.122 | [18] 0.018 | [19] -0.14 | [20] -0.154
active: [17] 0.84

NCL (UniProt P19338)
Sequence of UniProt P19338 (P19338 whole entry, looked up): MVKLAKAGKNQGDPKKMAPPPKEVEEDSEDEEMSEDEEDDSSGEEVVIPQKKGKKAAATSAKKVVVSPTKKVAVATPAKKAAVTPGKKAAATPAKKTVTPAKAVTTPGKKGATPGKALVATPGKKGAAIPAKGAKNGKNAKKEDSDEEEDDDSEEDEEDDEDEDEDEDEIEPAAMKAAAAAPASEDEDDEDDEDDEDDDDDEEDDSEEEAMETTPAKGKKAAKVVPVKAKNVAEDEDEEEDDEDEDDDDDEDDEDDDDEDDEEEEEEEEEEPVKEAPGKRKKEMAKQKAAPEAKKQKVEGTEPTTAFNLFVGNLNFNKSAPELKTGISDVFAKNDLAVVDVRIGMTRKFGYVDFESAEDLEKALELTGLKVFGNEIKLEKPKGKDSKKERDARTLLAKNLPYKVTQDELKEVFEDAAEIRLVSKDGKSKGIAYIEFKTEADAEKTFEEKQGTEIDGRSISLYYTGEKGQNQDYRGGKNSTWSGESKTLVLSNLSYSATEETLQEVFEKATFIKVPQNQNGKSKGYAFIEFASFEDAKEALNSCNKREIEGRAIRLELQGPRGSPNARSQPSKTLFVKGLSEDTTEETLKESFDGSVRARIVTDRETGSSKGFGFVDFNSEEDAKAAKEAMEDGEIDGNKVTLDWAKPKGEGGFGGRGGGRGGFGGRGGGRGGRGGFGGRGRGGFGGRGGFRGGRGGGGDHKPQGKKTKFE
inactive: [1] 0.167 | [2] 0.173 | [3] -0.011 | [4] -0.427 | [5] 0.022 | [6] 0.336 | [7] -0.06 | [8] -0.194 | [9] 0.393 | [10] 0.293 | [11] -0.111 | [12] 0.013 | [13] 0.277 | [14] 0.148 | [15] -0.001 | [16] 0.354 | [17] 0.387 | [18] 0.137 | [19] 0.257 | [20] -0.01

NHLRC2 (UniProt Q8NBF2)
Sequence of UniProt Q8NBF2 (Q8NBF2 whole entry, looked up): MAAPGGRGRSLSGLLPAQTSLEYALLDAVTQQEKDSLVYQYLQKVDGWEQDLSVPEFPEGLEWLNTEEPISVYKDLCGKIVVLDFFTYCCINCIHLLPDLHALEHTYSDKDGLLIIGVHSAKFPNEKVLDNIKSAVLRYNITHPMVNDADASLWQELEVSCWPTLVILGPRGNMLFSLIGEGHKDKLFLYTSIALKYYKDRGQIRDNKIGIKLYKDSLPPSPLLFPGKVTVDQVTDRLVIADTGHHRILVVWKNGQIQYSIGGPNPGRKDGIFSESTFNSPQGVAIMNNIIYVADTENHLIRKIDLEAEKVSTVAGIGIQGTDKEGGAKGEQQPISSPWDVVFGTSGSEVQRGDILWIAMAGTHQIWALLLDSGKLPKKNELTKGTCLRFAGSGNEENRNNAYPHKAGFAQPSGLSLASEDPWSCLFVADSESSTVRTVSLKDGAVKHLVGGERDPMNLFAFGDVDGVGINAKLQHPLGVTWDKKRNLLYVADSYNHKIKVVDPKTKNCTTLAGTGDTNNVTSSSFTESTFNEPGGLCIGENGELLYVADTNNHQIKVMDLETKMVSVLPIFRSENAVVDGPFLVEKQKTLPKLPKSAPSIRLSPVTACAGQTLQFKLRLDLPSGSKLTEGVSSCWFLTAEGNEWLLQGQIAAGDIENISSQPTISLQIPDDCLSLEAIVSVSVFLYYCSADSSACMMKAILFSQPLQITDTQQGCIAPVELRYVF
active: [10] -0.272
inactive: [1] 0.024 | [2] 0.029 | [3] -0.026 | [4] -0.06 | [5] -0.037 | [6] -0.109 | [7] 0.003 | [8] 0.01 | [9] -0.064 | [11] -0.026 | [12] 0.039 | [13] -0.037 | [14] -0.072 | [15] -0.055 | [16] -0.039 | [17] -0.016 | [18] 0.059 | [19] -0.045 | [20] 0.146

MRPS10 (UniProt P82664)
inactive: [1] 0.02 | [2] 0.027 | [3] 0.088 | [4] -0.022 | [5] -0.021 | [6] 0.045 | [7] 0.085 | [8] 0.003 | [9] 0.066 | [10] 0.068 | [11] -0.029 | [12] -0.076 | [13] -0.007 | [14] 0.035 | [15] -0.034 | [16] -0.071 | [17] 0.006 | [18] 0.097 | [19] 0.014 | [20] -0.055

From the supplement of paper PMC10849652
